Test results reported in PubChem BioAssay AID808 (Columbia University Molecular Screening Center, 2007).
Among all 93,000 compounds or so, about 180 (0.19%) were called active. Only a selection was taken, and actives are over-represented in it overall. A number with no mark means an inactive call.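 How the source made its calls: active means activation above the screen mean plus 3 SD, with well images confirming the hit on visual review (cut at about 28% in these data, passing the limit was not always enough); inconclusive means activation above that limit but images do not confirm it; inactive means activation not above that limit.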

Test: potentiators of TNFa-induced VCAM1 expression, primary screen, imaging, HUVEC, TNFa stimulus, immunofluorescence (AID 808);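 further: signal is the number of cytoplasmic VCAM-1 stained grains per positive cell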
Details: HUVEC TNFa-stimulated VCAM-1 immunofluorescence, high-content imaging; at 2 µM; hits give high values
With `COC(=O)CN1C(=O)C2(C(C(=O)OC)=C(N)Oc3ccccc32)C2=C1CC(C)(C)CC2=O` (stereo not given) the activation was 33.9% (active). `O=C(NCC(c1cccnc1)N1CCN(c2ccccc2)CC1)Oc1ccccc1` (stereo not given) gave an activation of 1.5%. With `CCOC(=O)C(O)(c1ccc(N)c(OC)c1)C(F)(F)F` (stereo not given) the activation was -9.7%. `CNC(=O)N(C)c1nnc(C(C)(C)C)s1` showed an activation of 4.6%. Molecule `c1cncc(CNC2=NCCC2)c1` has an activation of -5.4%.
